The other results are listed elsewhere or left out. The true hit rate is not given.
Molecular target: furin, P09958
Test: furin cleavage Z-score vs untreated control; higher = more cleavage, active = 3.5 or more, inactive = 1 or less, 8 variable residues between constant flanks
How it was run: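 Furin cleavage was scored on 8-mer peptides joined to a cDNA oligonucleotide and bound to magnetic beads at the N-terminus. Digestion with purified furin (1:10 enzyme:substrate, 0.01 ml, 50 mM HEPES pH 7.5, CaCl2, NaCl) lasted 7.5, 15 or 30 min. Freed DNA was tagged with adapters by PCR, sequenced and counted; the cleavage Z-score is the lowess-adjusted log count versus furin-free reactions, scaled by median absolute deviation.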

Sequence of furin, P09958 (P09958 whole entry): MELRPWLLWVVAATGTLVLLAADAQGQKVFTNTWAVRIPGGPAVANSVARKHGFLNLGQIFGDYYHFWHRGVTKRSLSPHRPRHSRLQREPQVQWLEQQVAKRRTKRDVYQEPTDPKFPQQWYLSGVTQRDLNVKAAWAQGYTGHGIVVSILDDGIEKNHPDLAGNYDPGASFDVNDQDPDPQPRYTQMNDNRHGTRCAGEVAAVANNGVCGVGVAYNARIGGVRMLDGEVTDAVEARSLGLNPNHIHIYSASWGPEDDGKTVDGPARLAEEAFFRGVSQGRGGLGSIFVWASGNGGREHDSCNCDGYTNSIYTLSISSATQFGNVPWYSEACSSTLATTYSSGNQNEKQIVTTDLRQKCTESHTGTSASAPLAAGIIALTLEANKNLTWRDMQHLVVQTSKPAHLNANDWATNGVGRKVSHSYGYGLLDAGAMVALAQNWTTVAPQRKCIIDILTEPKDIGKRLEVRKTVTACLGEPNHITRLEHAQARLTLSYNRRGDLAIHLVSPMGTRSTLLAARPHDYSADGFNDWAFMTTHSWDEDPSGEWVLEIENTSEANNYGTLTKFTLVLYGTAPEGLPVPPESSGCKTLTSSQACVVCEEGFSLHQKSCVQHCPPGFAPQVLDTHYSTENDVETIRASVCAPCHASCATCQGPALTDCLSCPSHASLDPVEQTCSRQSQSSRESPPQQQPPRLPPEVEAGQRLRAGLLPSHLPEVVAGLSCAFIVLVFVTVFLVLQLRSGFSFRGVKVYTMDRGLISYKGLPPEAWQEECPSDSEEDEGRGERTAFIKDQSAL

B1: HC1011 (peptide)
chain: CALYREFDEMAGNASASA
7.5 min
  furin cleavage Z-score: 0.989 (inactive)
15 min
  furin cleavage Z-score: 0.494 (inactive)
30 min
  furin cleavage Z-score: -1.47 (inactive)

B2: HC737 (peptide)
chain: CALSPRPISYAGNASASA
7.5 min
  furin cleavage Z-score: 0.872 (inactive)
15 min
  furin cleavage Z-score: 0.348 (inactive)
30 min
  furin cleavage Z-score: 0.915 (inactive)

B3: FS-591 (peptide)
chain: CAGDSRVMRWAGNASASA
7.5 min
  furin cleavage Z-score: 0.599 (inactive)
15 min
  furin cleavage Z-score: -0.204 (inactive)
30 min
  furin cleavage Z-score: 0.578 (inactive)

B4: HC1125 (peptide)
chain: CAVSPTHYVPAGNASASA
7.5 min
  furin cleavage Z-score: 0.189 (inactive)
15 min
  furin cleavage Z-score: 0.58 (inactive)
30 min
  furin cleavage Z-score: -0.874 (inactive)

B5: TR5 (peptide)
chain: CALSPRTFHPAGNASASA
7.5 min
  furin cleavage Z-score: -0.266 (inactive)
15 min
  furin cleavage Z-score: 0.174 (inactive)
30 min
  furin cleavage Z-score: -0.959 (inactive)

B6: EK10 (peptide)
chain: CAGDKELRTGAGNASASA
7.5 min
  furin cleavage Z-score: -0.528 (inactive)
15 min
  furin cleavage Z-score: -3.59 (inactive)
30 min
  furin cleavage Z-score: -0.0871 (inactive)

B7: FS-687 (peptide)
chain: CALSPRVKRIAGNASASA
7.5 min
  furin cleavage Z-score: 8.46 (active)
15 min
  furin cleavage Z-score: 10.4 (active)
30 min
  furin cleavage Z-score: 8.69 (active)

B8: FS-1105 (peptide)
chain: CAVSPRVKRRAGNASASA
7.5 min
  furin cleavage Z-score: 6.42 (active)
15 min
  furin cleavage Z-score: 5.9 (active)
30 min
  furin cleavage Z-score: 5.56 (active)

B9: FS-274 (peptide)
chain: CALVHRVKRRAGNASASA
7.5 min
  furin cleavage Z-score: 13 (active)
15 min
  furin cleavage Z-score: 14.7 (active)
30 min
  furin cleavage Z-score: 10.7 (active)

B10: FS-159 (peptide)
chain: CAGDKRVKRRAGNASASA
7.5 min
  furin cleavage Z-score: 8.54 (active)
15 min
  furin cleavage Z-score: 8.95 (active)
30 min
  furin cleavage Z-score: 8.22 (active)

B11: FS-1104 (peptide)
chain: CAVSPRVKRPAGNASASA
7.5 min
  furin cleavage Z-score: -1.44 (inactive)
15 min
  furin cleavage Z-score: -0.535 (inactive)
30 min
  furin cleavage Z-score: -0.559 (inactive)

B12: NG9 (peptide)
chain: CALEVLFQGPAGNASASA
7.5 min
  furin cleavage Z-score: -2.01 (inactive)
15 min
  furin cleavage Z-score: -0.768 (inactive)
30 min
  furin cleavage Z-score: -2.01 (inactive)

B13: HC133 (peptide)
chain: CAEVVESTWVAGNASASA
7.5 min
  furin cleavage Z-score: 0.708 (inactive)
15 min
  furin cleavage Z-score: -0.27 (inactive)
30 min
  furin cleavage Z-score: -1.67 (inactive)

B14: HC1815 (peptide)
chain: CADHMEECSQAGNASASA
7.5 min
  furin cleavage Z-score: -0.251 (inactive)
15 min
  furin cleavage Z-score: -0.239 (inactive)
30 min
  furin cleavage Z-score: -0.816 (inactive)

B15: HC1522 (peptide)
chain: CACRAAGLQDAGNASASA
7.5 min
  furin cleavage Z-score: -0.902 (inactive)
15 min
  furin cleavage Z-score: -1.39 (inactive)
30 min
  furin cleavage Z-score: -1.09 (inactive)

B16: HC2505 (peptide)
chain: CASTLCSAHLAGNASASA
7.5 min
  furin cleavage Z-score: 0.374 (inactive)
15 min
  furin cleavage Z-score: 0.0643 (inactive)
30 min
  furin cleavage Z-score: -1.17 (inactive)

B17: FS-3152 (peptide)
chain: CARDRRSPAEAGNASASA
7.5 min
  furin cleavage Z-score: 10.2 (active)
15 min
  furin cleavage Z-score: 8.19 (active)
30 min
  furin cleavage Z-score: 8.7 (active)

B18: FS-1965 (peptide)
chain: CARPRRSEKQAGNASASA
7.5 min
  furin cleavage Z-score: 3.36
15 min
  furin cleavage Z-score: 4.62 (active)
30 min
  furin cleavage Z-score: 3.66 (active)

B19: FS-2904 (peptide)
chain: CARDLRGLAEAGNASASA
7.5 min
  furin cleavage Z-score: -1.94 (inactive)
15 min
  furin cleavage Z-score: 0.23 (inactive)
30 min
  furin cleavage Z-score: 0.275 (inactive)

B20: HC924 (peptide)
chain: CAWYELTPAEAGNASASA
7.5 min
  furin cleavage Z-score: -1.27 (inactive)
15 min
  furin cleavage Z-score: -1.36 (inactive)
30 min
  furin cleavage Z-score: 1.04

B21: FS-3021 (peptide)
chain: CARPRRGIIFAGNASASA
7.5 min
  furin cleavage Z-score: 1.06
15 min
  furin cleavage Z-score: 1.16
30 min
  furin cleavage Z-score: 5.75 (active)

B22: FS-3023 (peptide)
chain: CARPRRQGEVAGNASASA
7.5 min
  furin cleavage Z-score: 0.519 (inactive)
15 min
  furin cleavage Z-score: 0.202 (inactive)
30 min
  furin cleavage Z-score: 0.396 (inactive)

B23: FS-2949 (peptide)
chain: CARIFRHSSVAGNASASA
7.5 min
  furin cleavage Z-score: 1.97
15 min
  furin cleavage Z-score: 0.695 (inactive)
30 min
  furin cleavage Z-score: 1.03

B24: FS-2030 (peptide)
chain: CARIFRSSDFAGNASASA
7.5 min
  furin cleavage Z-score: 0.78 (inactive)
15 min
  furin cleavage Z-score: -0.809 (inactive)
30 min
  furin cleavage Z-score: 0.131 (inactive)

B25: FS-2148 (peptide)
chain: CARIFRSIKQAGNASASA
7.5 min
  furin cleavage Z-score: 0.0894 (inactive)
15 min
  furin cleavage Z-score: 2.91
30 min
  furin cleavage Z-score: 5.31 (active)

B26: HC234 (peptide)
chain: CAAARALAHGAGNASASA
7.5 min
  furin cleavage Z-score: 0.0166 (inactive)
15 min
  furin cleavage Z-score: -0.81 (inactive)
30 min
  furin cleavage Z-score: 0.0305 (inactive)

B27: HC2418 (peptide)
chain: CAEVPCHRPTAGNASASA
7.5 min
  furin cleavage Z-score: 0.387 (inactive)
15 min
  furin cleavage Z-score: -0.0389 (inactive)
30 min
  furin cleavage Z-score: 0.307 (inactive)

B28: HC2517 (peptide)
chain: CASTSCSAHLAGNASASA
7.5 min
  furin cleavage Z-score: 0.382 (inactive)
15 min
  furin cleavage Z-score: 1.16
30 min
  furin cleavage Z-score: 0.668 (inactive)
